Experimental data published in PubChem BioAssay (EPA / NIEHS).
Activity calls are given as the source filed them. The calls were made as follows: active = hit-call score of the fitted dose curve at least 0.9, where 1 is the maximum; inactive = score below 0.9.

assay: APR_HepG2_MitoMass_1hr: Apredica 1-hour HepG2 Assay for Mitochondrial Mass (AID 2282674); settings: high-content imaging, actives raise or lower the signal
Description: APR_HepG2_1hr is a cell-based, multiplexed-readout assay that uses HepG2, a human liver cell line, with measurements taken at 1 hour after chemical dosing in a 384-well plate.APR_HepG2_MitoMass_1hr is one of 10 assay component(s) measured or calculated from the APR_HepG2_1hr assay. It is designed to make measurements of cell phenotype, a form of morphology reporter, as detected with fluorescence intensity signals by HCS Fluorescent Imaging technology.Data from the assay component APR_HepG2_MitoMass_1hr was analyzed into 1 assay endpoint. This assay endpoint, APR_HepG2_MitoMass_1hr, was analyzed with bidirectional fitting relative to DMSO as the negative control and baseline of activity. Using a type of morphology reporter, gain or loss-of-signal activity can be used to understand changes in the signaling. Furthermore, this assay endpoint can be referred to as a primary readout, because this assay has produced multiple assay endpoints where this one serves a signaling function. To generalize the intended target to other relatable targets, this assay endpoint is annotated to the cell morphology intended target family, where the subfamily is organelle conformation.
Cells were treated with dimethyl sulfoxide (DMSO) as a solvent control at a final concentration of 0.5% v/v or with compounds in DMSO with a resulting final DMSO concentration of 0.5% v/v. Compound treatment was done at concentrations of 0.39, 0.78, 1.56, 3.12, 6.24, 12.5, 25, 50, 100, and 200 uM in duplicate on each plate. Cells were treated with compounds for 1, 24, or 72 hr. Carbonyl […] m-chloro-phenylhydrazone (CCCP) and taxol were used as positive controls for mitochondrial function and cytoskeletal stability, respectively; DMSO served as the negative control for this experiment. Cells were fixed by the direct addition of 50 uL formaldehyde in Hank's Balanced Salt Solution (HBSS) to a final concentration of 3.7%. After incubation in the fixation medium for 30 min at room temperature (293-298 K), cells were rinsed twice with HBSS and treated with cell permeabilization buffer (16 uL of 0.5% Triton X-100) for 10 min at room temperature (293-298 K) before labeling. For mitochondrial membrane potential and mitochondrial measurements, pre-fixed cells were incubated with 50 uL of MitoTracker Red CMXRos (Invitrogen) at a concentration of 250 nM for 30 min before fixation. In the remaining cases, post-fixed cells were labeled by incubation with a multiplexed mixture of primary antibodies in HBSS for 60 min at room temperature (293-298 K) to detect immunoreactivity of c-Jun (1:500), phospho-histone H3 (1:100), phospho-histone H2A.x (1:200), p53 (1:400), alpha-tubulin (1:200) and Hoechst 33342 (2 ug/mL). Cells were labeled for multiplexed imaging on two separate plates: a) Hoechst 33342, MitoTracker Red, phospho-histone H3, and alpha-tubulin, and b) Hoechst 33342, phospho-histone H2A.x, and c-Jun. A final rinse with HBSS (50 uL) was performed before analysis. The primary and secondary antibodies for the proteins were phospho-histone H3 (rabbit anti-phospho-histone H3 and FITC-donkey anti-rabbit IgG), phospho-histone H2A.x (mouse anti-phospho-histone H2A.x and FITC-donkey anti-mouse IgG), c-Jun (rabbit anti-phospho-c-Jun and Cy3-donkey anti-rabbit IgG), p53 (sheep anti-p53 and Cy5-donkey anti-sheep IgG), alpha-tubulin (mouse anti-alpha-tubulin and Cy5-donkey anti-mouse IgG). These antibodies are available as the CellCiphr HepG2 assay kit (Millipore).Digital images of each well were captured using a Cellomics ArrayScan VTI (Thermo Scientific Cellomics) (0.8 NA objective, 0.63x optical coupler, and XF-93 filter set) at 20x magnification. The images were acquired using the autofocus feature of the ArrayScan instrument, which entails the following steps. First, the camera focuses on channel 1 (Hoechst 33342), where nuclei are identified. Second, a Z offset of 1 um is used for capturing mitochondria (MitoTracker Red). Third, a Z offset of -2 um is used for capturing the cytoskeleton (tubulin). […]

SMILES	outcome
CCNc1nc(Cl)nc(NC(C)C)n1	inactive
O=C(Nc1ccccc1)Nc1ccnc(Cl)c1	inactive
C=CCC1=C(C)C(OC(=O)C2C(C=C(C)C)C2(C)C)CC1=O (stereo not given)	inactive
COP(=S)(OC)Oc1nc(Cl)c(Cl)cc1Cl	inactive
N#Cc1nn(-c2c(Cl)cc(C(F)(F)F)cc2Cl)c(N)c1S(=O)C(F)(F)F (stereo not given)	inactive
O=C(O)c1nc(Cl)ccc1Cl	inactive
CCc1nn(C)c(C(=O)NCc2ccc(C(C)(C)C)cc2)c1Cl	inactive
CO/C=C(/C(=O)OC)c1ccccc1Oc1cc(Oc2ccccc2C#N)ncn1	inactive
CCNc1nc(Cl)nc(NCC)n1	inactive
CC(Oc1ccc(Cl)cc1Cl)C(=O)O (stereo not given)	inactive
COC(=O)C(C)Oc1ccc(Oc2ccc(Cl)cc2Cl)cc1 (stereo not given)	inactive
CNC(=S)S	inactive
Cc1cc(Cl)ccc1OCC(=O)O	inactive
CCOC(=O)C(Cl)Cc1cc(-n2nc(C)n(C(F)F)c2=O)c(F)cc1Cl (stereo not given)	inactive
C=CCC1=C(C)[C@@H](OC(=O)[C@@H]2[C@@H](C=C(C)C)C2(C)C)CC1=O	inactive
CC1COC(Cn2cncn2)(c2ccc(Oc3ccc(Cl)cc3)cc2Cl)O1 (stereo not given)	inactive
CN(C)C(=S)SSC(=S)N(C)C	inactive
COc1cnc(OC)n2nc(NS(=O)(=O)c3c(OCC(F)F)cccc3C(F)(F)F)nc12	inactive
CNC(=O)ON=CC(C)(C)SC	inactive
CC(C)C1(C)N=C(c2nc3ccccc3cc2C(=O)O)NC1=O (stereo not given)	inactive

SMILES	outcome
CCOc1cc(Oc2ccc(C(F)(F)F)cc2Cl)ccc1[N+](=O)[O-]	inactive
N#CC(CCc1ccc(Cl)cc1)(Cn1cncn1)c1ccccc1 (stereo not given)	inactive
CCCCC(CC)COC(=O)c1ccccc1C(=O)OCC(CC)CCCC (stereo not given)	inactive
Cc1ccc(-c2c(Cl)nc(C#N)n2S(=O)(=O)N(C)C)cc1	inactive
Fc1ccc(Oc2ccnc3cc(Cl)cc(Cl)c23)cc1	inactive
CCCC1COC(Cn2cncn2)(c2ccc(Cl)cc2Cl)O1 (stereo not given)	inactive
COC(=O)c1ccccc1C(=O)OC	inactive
COC(=O)C=C(C)OP(=O)(OC)OC	inactive
CC(C)(C)c1ccc(CSc2cnn(C(C)(C)C)c(=O)c2Cl)cc1	inactive
CCCCNC(=O)n1c(NC(=O)OC)nc2ccccc21	inactive
COc1nc(C)nc(NC(=O)NS(=O)(=O)c2ccccc2CCC(F)(F)F)n1	inactive
CCOP(=S)(OCC)SCn1c(=O)oc2cc(Cl)ccc21	inactive
COc1nc(C)nc(NC(=O)NS(=O)(=O)c2ccccc2Cl)n1	inactive
C=CC1(C)OC(=O)N(c2cc(Cl)cc(Cl)c2)C1=O (stereo not given)	inactive
Cc1c(F)c(F)c(COC(=O)C2C(/C=C(\Cl)C(F)(F)F)C2(C)C)c(F)c1F (stereo not given)	inactive
OC(c1ccc(Cl)cc1)(c1cncnc1)c1ccccc1Cl (stereo not given)	inactive
CC(C)Oc1cc(-n2nc(C(C)(C)C)oc2=O)c(Cl)cc1Cl	inactive
CCCCOC(=O)c1ccccc1C(=O)OCCCC	inactive
COc1nc(NC(C)C)nc(NC(C)C)n1	inactive
CC1=C(C(=O)Nc2ccccc2)SCCO1	inactive
